Drawing on PubChem BioAssay, this text covers composite z-score and z-score for 16 compounds.

The source made the active and inactive calls.

The test system of experiment [1] is Plasmodium falciparum Sir2 (PF13_0152, Sir2A). Briefly: pfSir2 binders on small-molecule microarrays, primary screen, biochemical, small-molecule microarray, 635 nm fluorescence (AID 1098).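 Also: score merges spot fluorescence intensity with its signal-to-noise ratio.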 The conditions noted are these: small-molecule microarray binding, fluorescence 635 nm; higher = more signal.
A short description of experiment [2]: small-molecule microarray binders of probe aDKK1, primary screen, biochemical, biotinylated probe, 635/667 nm fluorescence (AID 1099).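 Also: score merges 667nm spot fluorescence with signal to noise across triplicate slides; reference of the scale not given here.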 The settings on record: higher = more signal.
The nature of experiment [3]: small-molecule microarray binders of probe aCHRDL2, primary screen, biochemical, biotinylated probe, 635/667 nm fluorescence (AID 1100). The conditions noted are these: higher = more signal.
A short description of experiment [4]: splicing luciferase reporter signal modulators, primary screen, spliceosome inhibition project, cell-based, HEK293, splice +/- reporter (AID 1101).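 Also: HEK293 cells carrying a splicing-competent luciferase reporter gene; test concentration not given here.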 The conditions noted are these: luminescence, 24 h, higher = more signal, called active from +8 up or from −8 down. Background: A reporter such as luciferase makes a cellular process visible.
Experiment [5] has as its target Fibroblast growth factor 10 (Homo sapiens) (UniProt O15520). Briefly: FGF10 binders on small-molecule microarrays, primary screen, biochemical, small-molecule microarray, 635 nm fluorescence (AID 1102). The conditions noted are these: FGF10 binding, fluorescence 635 nm, higher = more signal.
In experiment [6] the test system is glycogen synthase kinase-3 (GSK3A per assay name; protocol says GSK3B). Kind of experiment: GSK3 binders on small-molecule microarrays, primary screen, biochemical, small-molecule microarray, 635 nm fluorescence, GSK3A (AID 1103). Also: the record names both GSK3A and GSK3B. The conditions noted are these: small-molecule microarray binding, fluorescence 635 nm; higher = more signal.
The target in experiment [7] is Epidermal growth factor receptor (Homo sapiens) (UniProt P00533). Kind of experiment: EGFR binders on small-molecule microarrays, primary screen, biochemical, small-molecule microarray, 635 nm fluorescence (AID 1104).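 Also: score merges 667 nm emission intensity with spot signal to noise over triplicate slides.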 The conditions noted are these: EGFR binding, higher = more signal.
Chain of Epidermal growth factor receptor (Homo sapiens) (P00533 whole entry, looked up): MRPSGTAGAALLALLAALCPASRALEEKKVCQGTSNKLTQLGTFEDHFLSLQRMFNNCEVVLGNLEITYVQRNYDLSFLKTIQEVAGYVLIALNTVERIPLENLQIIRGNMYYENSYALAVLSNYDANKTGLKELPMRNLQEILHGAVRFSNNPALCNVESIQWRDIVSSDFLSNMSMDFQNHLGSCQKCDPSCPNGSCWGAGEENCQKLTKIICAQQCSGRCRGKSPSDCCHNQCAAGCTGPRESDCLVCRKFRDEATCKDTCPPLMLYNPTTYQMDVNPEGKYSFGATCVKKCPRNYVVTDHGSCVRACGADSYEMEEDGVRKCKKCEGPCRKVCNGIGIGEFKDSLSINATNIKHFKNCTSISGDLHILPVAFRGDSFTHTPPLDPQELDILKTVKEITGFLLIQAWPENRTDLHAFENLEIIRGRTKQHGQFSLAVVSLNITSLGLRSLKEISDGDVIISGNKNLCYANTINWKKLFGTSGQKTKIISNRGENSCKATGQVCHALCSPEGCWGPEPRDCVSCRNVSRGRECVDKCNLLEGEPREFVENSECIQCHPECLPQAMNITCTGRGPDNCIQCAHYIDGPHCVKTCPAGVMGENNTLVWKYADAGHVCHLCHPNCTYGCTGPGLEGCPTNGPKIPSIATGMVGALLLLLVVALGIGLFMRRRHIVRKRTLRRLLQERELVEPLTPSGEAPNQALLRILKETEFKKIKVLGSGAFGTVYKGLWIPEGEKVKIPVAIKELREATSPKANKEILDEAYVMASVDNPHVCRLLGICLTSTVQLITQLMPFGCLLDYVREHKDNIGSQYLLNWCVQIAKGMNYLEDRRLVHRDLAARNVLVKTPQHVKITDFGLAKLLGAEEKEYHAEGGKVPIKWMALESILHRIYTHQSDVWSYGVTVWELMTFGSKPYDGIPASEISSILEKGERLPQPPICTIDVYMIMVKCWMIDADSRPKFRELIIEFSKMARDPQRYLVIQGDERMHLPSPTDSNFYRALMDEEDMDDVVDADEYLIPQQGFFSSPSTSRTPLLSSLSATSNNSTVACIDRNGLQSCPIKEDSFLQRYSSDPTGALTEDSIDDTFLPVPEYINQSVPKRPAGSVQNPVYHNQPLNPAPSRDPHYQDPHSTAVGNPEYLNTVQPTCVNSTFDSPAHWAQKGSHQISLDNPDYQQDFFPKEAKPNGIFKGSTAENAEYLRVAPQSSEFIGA
The target in experiment [8] is Follistatin-related protein 3 (Homo sapiens) (UniProt O95633). Briefly: FSTL3 binders on small-molecule microarrays, primary screen, biochemical, small-molecule microarray, 635 nm fluorescence (AID 1105).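 Also: score merges emission near 667 nm and signal to noise per printed spot across three slides.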 The settings on record: FSTL3 binding, higher = more signal.
Chain of Follistatin-related protein 3 (Homo sapiens) (O95633 whole entry, looked up): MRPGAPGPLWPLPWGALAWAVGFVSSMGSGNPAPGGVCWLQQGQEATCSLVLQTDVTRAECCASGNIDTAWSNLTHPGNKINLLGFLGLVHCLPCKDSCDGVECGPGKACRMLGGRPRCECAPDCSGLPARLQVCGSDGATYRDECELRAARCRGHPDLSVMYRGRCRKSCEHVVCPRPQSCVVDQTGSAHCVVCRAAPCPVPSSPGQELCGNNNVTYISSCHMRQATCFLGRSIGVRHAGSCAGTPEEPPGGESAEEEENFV
The target in experiment [9] is Dickkopf-related protein 1 (Homo sapiens) (UniProt O94907). Kind of experiment: DKK1 binders on small-molecule microarrays, primary screen, biochemical, small-molecule microarray, 635 nm fluorescence scan (AID 1106).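 Also: score merges emission near 667 nm with signal to noise over three replicate slides.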 The conditions noted are these: DKK1 binding, higher = more signal.
Chain of Dickkopf-related protein 1 (Homo sapiens) (O94907 whole entry, looked up): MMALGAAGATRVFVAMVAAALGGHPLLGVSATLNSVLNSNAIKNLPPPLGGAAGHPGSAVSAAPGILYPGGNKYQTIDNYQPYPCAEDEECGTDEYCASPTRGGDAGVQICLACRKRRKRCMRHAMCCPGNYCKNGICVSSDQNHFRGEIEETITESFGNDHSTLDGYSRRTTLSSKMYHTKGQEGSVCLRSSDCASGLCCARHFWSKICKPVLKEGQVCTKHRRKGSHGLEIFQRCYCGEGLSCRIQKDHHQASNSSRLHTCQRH
Experiment [10] deals with Inhibin beta A chain (activin A). Kind of experiment: INHBA (activin A) binders on microarrays, primary screen, biochemical, small-molecule microarray, 635 nm fluorescence scan (AID 1107).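 Also: mouse activin A protein probed at 4.33 µg/mL on printed slides; score merges bound-protein fluorescence near 667 nm with spot signal-to-noise.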 The conditions noted are these: small-molecule microarray binding, higher = more signal.

Chain of Fibroblast growth factor 10 (Homo sapiens) (O15520 whole entry, looked up): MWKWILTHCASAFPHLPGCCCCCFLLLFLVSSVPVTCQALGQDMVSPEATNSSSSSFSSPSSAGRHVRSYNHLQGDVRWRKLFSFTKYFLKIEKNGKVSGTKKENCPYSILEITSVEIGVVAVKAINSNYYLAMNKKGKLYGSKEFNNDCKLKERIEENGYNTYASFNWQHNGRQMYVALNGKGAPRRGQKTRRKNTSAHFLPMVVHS

In the case of `COCCOC(=O)N1C(=O)[C@@]2(c3cc(C#CCC(C(=O)OC)C(=O)OC)ccc31)[C@H](c1ccccc1OCCO)N1[C@H](c3ccccc3)[C@H](c3ccccc3)OC(=O)[C@H]1[C@@H]2C(=O)Nc1nc2ccccc2s1`, the composite z-score turned out to be 1.46 in [1]; 0.514 in experiment [2]; 0.641 in [3]; 1.33 in experiment [5]; 1.14 in [6]; 0.692 in experiment [7]. Also, the composite z-score was determined as 1.4 in experiment [8], 0.785 in experiment [9] and 1.1 in experiment [10]. Further, in experiment [4], the z-score is -1.04 (inactive).
As for `C=C(COC)C(=O)CC[C@H](OC(=O)c1cccnc1)c1ccccc1OCCO`, the composite z-score was found to be 1.25 in experiment [1]; 0.224 in [2]; 0.561 in experiment [3]; 1.12 in experiment [5]; 0.844 in experiment [6]; 0.471 in experiment [7]. Further, the composite z-score in [8] stood at 1.27; in [9], 0.559; in experiment [10], 1.22. In [4], the z-score was 0.193 (inactive).
As to `CC(=O)n1cc(C(O)C2C=CC3C(=O)N(c4ccccc4)C(=O)C3N2Nc2ccc(C#N)cc2)c2ccccc21` (stereo not given), the composite z-score in experiment [1] is 0.696; in [2], 0.415; in [3] it was 1.07; in experiment [5], 0.879; in [6] it was 0.186; in [7] it was -0.105. Moreover, the composite z-score is 0.0519 in experiment [8], -0.817 in [9] and 0.854 in [10]. Further, the z-score in experiment [4] was 0.888 (inactive).
As to `COc1ccc([Si](C)(C)[C@@H]2[C@@H](CCO)O[C@]3(C(=O)N(Cc4cccc(N5CCCCC5=O)c4)c4ccccc43)[C@H]2C)cc1`, the composite z-score is 1.06 in experiment [1]; -0.0212 in [2]; 0.113 in [3]; 1.04 in experiment [5]; 0.971 in experiment [6]; 0.319 in experiment [7]. Further, the composite z-score in [8] came out at 1; in experiment [9], 0.404; in [10], 0.764. For the same compound, the z-score in experiment [4] is -2.96 (inactive).
As to `C=CC[C@@]1(C(=O)NCCN2CCOCC2)N=C(c2ccc(OCCCO)cc2)O[C@@H]1c1ccccc1CN=[N+]=[N-]`, the composite z-score in experiment [1] is 1.02; in experiment [2], 1.06; in [3], 1.3; in [5], 0.205; in experiment [6] it was 0.62; in experiment [7], -0.357. For the same compound, the composite z-score in experiment [8] was 0.221; in [9], 0.137; in experiment [10] it was 1.46. In [4], the z-score was -1.05 (inactive).
`Cc1ccc(C(C)CC(O)C2C=CC3C(=O)NC(=O)C3N2Nc2ccccn2)o1` (stereo not given): the composite z-score in experiment [1] is 1.22; in experiment [2], 0.182; in [3], -0.0866; in experiment [5], 0.228; in experiment [6], 0.309; in experiment [7] it was 0.401. For the same compound, the values for the composite z-score in [8], in experiment [9] and in experiment [10] were 0.506, 0.906 and 1.25, respectively. In addition, the z-score in experiment [4] is 0.802 (inactive).
In the case of `O=C(N1CCCCC1)[C@]1(CCS(=O)(=O)c2ccccc2)N=C(c2ccc(OCCCO)cc2)O[C@@H]1c1ccccc1`, the composite z-score in experiment [1] was 1.26; in experiment [2] it was 1.02; in experiment [3], 1.08; in experiment [5], 0.997; in experiment [6], 1.31; in experiment [7] it was -0.0354. Further, the composite z-score in [8] was 0.536; in experiment [9], -0.142; in experiment [10], 1.29. In addition, the z-score in experiment [4] was 0.25 (inactive).
On to `CC(C)(C)OC(=O)CC[C@@]1(C(N)=O)N=C(c2ccc(OCCCO)cc2)O[C@@H]1c1ccccc1N=[N+]=[N-]`, for which the composite z-score was 1.73 in [1]; 0.751 in [2]; 0.83 in experiment [3]; 1.46 in experiment [5]; 1.22 in [6]; -0.0882 in experiment [7]. The composite z-score in experiment [8] was 0.616; in [9], -0.103; in experiment [10] it was 0.988. Also, the z-score in experiment [4] is -0.809 (inactive).
For `C=C(CCCC)C(=O)CC[C@H](OC(=O)c1ccccc1-c1ccccc1C(=O)O)c1ccc(CO)o1`, the composite z-score in experiment [1] is 1.15; in experiment [2] it was -0.28; in [3] it was -0.635; in [5] it was 1.51; in experiment [6], 1.1; in [7] it was 0.264. Further, the composite z-score in [8] came to 1.2; in [9], 1.02; in experiment [10], 0.64. Also, in [4], the z-score was 0.144 (inactive).
Regarding `COc1ccc([Si](C)(C)[C@@H]2[C@@H](CCn3cc([C@H](O)c4ccccc4)nn3)O[C@]3(C(=O)N(C)c4ccccc43)[C@H]2C)cc1`, the composite z-score is 0.839 in [1]; -0.202 in experiment [2]; 0.28 in experiment [3]; 0.0782 in experiment [5]; 0.11 in experiment [6]; 0.0033 in experiment [7]. Also, the composite z-score in experiment [8] was -0.291; in experiment [9] it was 0.0052; in experiment [10], 0.283. The z-score in experiment [4] was 0.0848 (inactive).
On to `CCOC(=O)C[C@H]1[C@H](OC(=O)c2cc3ccccc3oc2=O)[C@@H](NC(=O)c2ccc3ccccc3c2)c2cc(OCCCO)ccc2N1C(=O)c1ccccc1`, for which the composite z-score in [1] is 1.38; in experiment [2], -0.151; in experiment [3], -0.413; in experiment [5], 1.41; in experiment [6], 0.939; in [7], 0.348. Further, the composite z-score in experiment [8] is 0.906; in experiment [9], 0.486; in experiment [10], 0.447. For the same compound, the z-score in [4] was -1.28 (inactive).
In the case of `C=CCN1C(=O)[C@]2(COC(c3ccc(OCCCO)cc3)=N2)Cc2ccccc21`, the composite z-score in experiment [1] came to 1.31; in [2], 0.16; in experiment [3], 0.946; in experiment [5] it was 0.261; in experiment [6], 0.678; in experiment [7] it was 0.145. In addition, the composite z-score in [8] was 0.232; in [9] it was -0.169; in [10] it was 1.13. Besides, the z-score in experiment [4] is -0.556 (inactive).
In the case of `COc1ccc([Si](C)(C)[C@H]2[C@H](CCO)O[C@@]3(C(=O)N(Cc4ccccc4)c4ccc(N5C(=O)COc6ccccc65)cc43)[C@@H]2C)cc1`, the composite z-score in [1] is 1.12; in experiment [2] it was 0.0649; in experiment [3], 0.521; in [5] it was 0.305; in experiment [6] it was -0.965; in experiment [7] it was -0.5. The composite z-score is -0.207 in experiment [8], -0.214 in [9] and 0.241 in [10]. In [4], the z-score is -1.56 (inactive).
With `CC(=O)NCCCC[C@@H]1NC(=O)[C@@H]2C[C@H](C(=O)NCc3ccc(F)cc3)[C@H](c3ccc(O)cc3)N2C1=O`, the composite z-score was 1.51 in [1]; -0.239 in experiment [2]; -0.072 in experiment [3]; 0.784 in experiment [5]; 0.767 in [6]; 0.0059 in experiment [7]. In addition, the composite z-score came out at 0.177 in experiment [8], 0.592 in experiment [9] and 0.0015 in [10]. Also, in experiment [4], the z-score is -0.661 (inactive).
`C=C[C@H](C)[C@H](OC(=O)Nc1ccc(OC)cc1)c1ccc(O)c2ccccc12`: the composite z-score was 0.443 in experiment [1]; -0.26 in experiment [2]; 0.242 in experiment [3]; 0.111 in experiment [5]; -0.667 in experiment [6]; -0.587 in [7]. Further, the composite z-score in [8] is 0.0608; in [9] it was -0.0641; in experiment [10], 0.997. Besides, the z-score in experiment [4] was -0.632 (inactive).
In the case of `O=C1OCC=C[C@H]2OC34C=CCN(CCN5CCOCC5)C(=O)[C@H]3N(CCCCCCO)C(=O)[C@@H]4[C@@H]12` (stereo not given in full), the composite z-score in [1] was 1.18; in [2] it was -0.148; in [3], 0.251; in experiment [5], -0.231; in [6], -0.162; in experiment [7], -0.0057. Moreover, the values for the composite z-score in experiment [8], in [9] and in experiment [10] were 0.376, 0.0105 and 1.35, respectively. Also, the z-score in experiment [4] is 0.364 (inactive).
